Screening results from PubChem BioAssay.
Compounds with a hit are over-represented: about 2.1% of the library has one in this group of screens.
TDP43 rescue = inhibitors of TDP-43 toxicity in yeast; actives 1.8% (n = 410,000); Potency, µM (series often up to 46.1 µM), without a hit: at the top dose growth rescue (activation), most hits filed as activators; AID 652104; TDP-43 expressing yeast growth rescue, BacTiter-Glo, 24 h; further: % of control where 0% means no effect; nearly all actives have a fitted effect of over 50% in size
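Growth rescue of TDP-43-toxic yeast measured as ATP luminescence (BacTiter-Glo). Cells grown to mid-log in raffinose, induced in galactose at OD600=0.02, exposed to compound 24 hr at 30 deg C.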
PTAP TSG101 blk = blocks PTAP/TSG101 interaction to inhibit HIV-1 budding | AID 493005 | 340,000 tested, under 10 active | Fluorescence polarization, FITC-PTAP peptide / Tsg101 binding | Q99816 | Potency, µM (doses to about 115 µM), inactives show at the highest dose activity change, negative = inhibition, most hits filed as inhibitors; active means well fitted inhibition curve with a large enough effect in the main read-out, with a control signal flat, not every such curve was filed as active; inconclusive means small, poorly fitted or top-dose-only effect, or effect the other way, or a change in a side signal; inactive means no such curve, though single readings can be large or run the other way; further: % of control where 0% means no effect
Target sequence (Q99816 whole entry, looked up): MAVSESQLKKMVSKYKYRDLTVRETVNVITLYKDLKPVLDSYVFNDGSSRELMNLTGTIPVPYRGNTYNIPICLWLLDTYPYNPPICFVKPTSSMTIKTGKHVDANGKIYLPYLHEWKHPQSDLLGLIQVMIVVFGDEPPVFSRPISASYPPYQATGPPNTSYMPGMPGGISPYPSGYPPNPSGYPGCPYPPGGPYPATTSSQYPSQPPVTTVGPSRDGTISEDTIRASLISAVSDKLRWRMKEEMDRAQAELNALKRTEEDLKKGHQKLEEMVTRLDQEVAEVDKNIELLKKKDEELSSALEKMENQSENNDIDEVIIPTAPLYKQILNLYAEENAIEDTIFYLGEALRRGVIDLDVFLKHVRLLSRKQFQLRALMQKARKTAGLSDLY
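FP read-out: FITC-PTAP peptide, 50 nM final, binding Tsg101 binding domain, 10 uM final; 20 min, r.t.; 10 mM HEPES pH 7.5, 0.15 M NaCl, 0.01% Tween 20, 3 mM EDTA, 0.1 mM TCEP.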
aSyn rescue = alpha-synuclein toxicity inhibition in yeast | Yeast expressing alpha-synuclein, growth rescue, BacTiter-Glo, 24 h | Potency, µM (doses to about 46.1 µM), inactives show top-dose growth rescue (activation), most hits filed as activators | AID 652106 | actives 0.14% (n = 370,000); further: % of control where 0% means no effect; nearly all actives have a fitted effect of over 65% in size
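Screening used galactose-induced yeast with toxic alpha-synuclein levels, exposed to compound for 24 hr at 30 deg C. Cell growth, read with BacTiter-Glo luminescence, gave the measured signal.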
FUS yeast rescue = rescues growth of FUS-expressing yeast; S. cerevisiae FUS-expressing, growth rescue, OD600, 24 h; Potency, µM (titrated, usually from 76.6 µM), actives largely listed as activators; actives 0.24% (n = 390,000); AID 1347120;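 further: plate controls were DMSO vehicle for no effect and reference control for full effect; nearly all actives have a fitted effect of over 55% in size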
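Absorbance at 600 nm, taken 24hr after compound addition, measured rescue of FUS-yeast growth at 30C. Induction used 2% galactose with seeding at OD 0.005. Controls: CP55940 from 92uM final, DMSO only.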
Abeta rescue = restores growth of yeast expressing A-beta42 peptide; yeast expressing A-beta42, growth rescue, OD600, 48 h; response scale: 0% DMSO, 100% iron-clioquinol control; Potency, µM (highest dose often 46.1 µM), usual class: activators; actives 0.063% (n = 410,000); AID 1347071; further: nearly all actives have a fitted effect of over 55% in size
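Yeast A-beta toxicity model in growth medium with pinned compounds, 48 h at 30 C; growth read as absorbance at 600 nm. Normalized to FeCl3/clioquinol equimolar mix (positive) and DMSO (negative).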
* marks the source's active call; other numbers are inactive results; i = inactive; ? = inconclusive; . = no result shown; [ ] = remark or other dose. Unless noted, the call rests on the fitted dose curve; in most records, active means well fitted curve in the direction sought with a large enough effect; inconclusive means small, poorly fitted or top-dose-only effect, or another doubt; inactive means no such curve, though single readings can be large; an effect the other way counts as inactive or inconclusive. Potency means the concentration at half of the fitted maximal effect.

SMILES	TDP43 rescue	PTAP TSG101 blk	aSyn rescue	FUS yeast rescue	Abeta rescue
O=c1[nH][nH]c2c1[C@H](c1ccc(Cl)cc1)O[C@H](C1CC1)C2	11µM*	.	1%	i	i
c1ccc(Nc2ncnc3sc4c(c23)CCC4)cc1	2%	-3%	3%	i	i
Cc1ccc2nc(-c3ccccc3)c(CN3CCN(c4ccccc4F)CC3)n2c1	6%	-4%	9%	i	i
O=C(COc1ccc(Cl)cc1)NCC(c1ccco1)S(=O)(=O)c1ccccc1 (centres undefined)	6%	.	.	i	i
CCCCOc1ccc(C(=O)NCCc2ccccc2)cc1	15%	-6%	-1%	i	i
CC(=O)c1sc2nc(-c3cccs3)ccc2c1N	10µM*	-26%	8%	i	i
COc1ccc(CNC(=O)c2sc(=O)n(Cc3ccccc3OC)c2C)cc1	25µM*	.	9%	i	i
CCOc1ccccc1NC(=O)CSc1nnc(CC)c(CC)n1	1%	.	.	i	i
COc1ccc(Nc2ncnc3scc(-c4ccc(OC)cc4)c23)cc1	22µM*	7%	1%	.	i
CCOc1ccc(NC(=O)C2Cc3ccccc3N2C(=O)c2ccccc2)cc1 (centres undefined)	26%	.	.	i	i
CN(C)S(=O)(=O)Oc1cccc(C(=O)Nc2ccccc2Cl)c1	14µM*	-5%	2%	i	i
COCCCNC(=O)C[C@H]1C[C@@]2(C(=O)OC)C(=C[C@H](C3CCCC3)O[C@@H]2C)N(Cc2ccco2)C1=O	.	.	.	i	.
O=C(NCC(c1ccc2c(c1)OCO2)N1CCN(c2ccccc2)CC1)c1ccc(F)c(F)c1 (centres undefined)	14%	.	.	i	i
Cc1c(C(=O)NCc2cccc(Br)c2)oc2ccc3c(c12)C(=O)CC(C)(C)O3	7%	.	.	i	i
O=C(N/N=C/c1cccc(Oc2ccccc2)c1)c1cc[n+]([O-])cc1	-28%[0.397 µM]	-3%	-1%	i	i
CCC(C)(C)n1nnnc1C(c1ccc(O)c(OC)c1)N1CCN(c2nc3ccccc3s2)CC1 (centres undefined)	20µM*	-2%	-11%	i	i
C[C@@H]1CN([C@@H](C)CO)C(=O)Cc2cc(NC(=O)Nc3ccc(C(F)(F)F)cc3)ccc2O[C@@H]1CN(C)S(=O)(=O)c1ccc(Cl)cc1	4%	0%	2%	18µM*	i
COc1ccc(Cl)cc1Cn1c(C)c(C(=O)N(C)Cc2ccc(F)cc2)sc1=O	22µM*	.	8%	i	i
CCC(C(=O)Nc1ccccc1)n1nc(-c2cc(C)ccc2C)ccc1=O (centres undefined)	0%	.	.	i	i
O=C(NC(=S)Nc1ccc(N2CCOCC2)cc1)c1ccccc1	-11%	1%	-2%	i	i
COc1ccc(NS(=O)(=O)c2ccc3oc4ccccc4c3c2)cn1	?	-4%	22µM*	i	i
O=C1C=C(c2ccc(CO)cc2)C[C@@H](c2ccc(F)cc2)C1	35µM*	.	14%	i	i
COCc1cccc(-c2csc(C(C)(O)c3cccc(F)c3)n2)c1 (centres undefined)	35µM*	.	-6%	i	i
O=C(CSc1ncnc2sc3c(c12)CCCC3)c1ccco1	10µM*	-3%	5%	i	i
Cc1cc(C(=O)N2CCN(c3cccc(Cl)c3)CC2)c2c(C)nn(-c3ccccc3Cl)c2n1	20µM*	.	.	?	i
SMILES	TDP43 rescue	PTAP TSG101 blk	aSyn rescue	FUS yeast rescue	Abeta rescue
COc1c([N+](=O)[O-])ccc(N)c1N	.	.	-8%	.	.
Cc1ccc(Cl)cc1NC(=O)CN1C(=O)C(C)(C)c2cc(S(=O)(=O)N3CCCCC3)ccc21	14%	.	.	i	i
Cc1ccc(Cn2cc(S(=O)(=O)c3cccc(C)c3)c(=O)c3cc(F)c(N4CCOCC4)cc32)cc1	0%	.	.	i	i
CCc1ccc(NC(=O)c2noc3c2CCC3)cc1	11µM*	5%	-8%	i	i
CC(=O)N1CCc2c(sc3c2c(=O)n(Cc2ccccc2)c(=O)n3Cc2ccccc2F)C1	17%	.	.	i	i
CC(C)(C)OC(=O)NCC(=O)Oc1cc2oc(=O)cc(-c3ccccc3)c2cc1Cl	?	-2%	1%	.	i
Cc1ccc2c(c1)nnn2C1CCN(C(=O)c2ccccc2F)CC1	26%	-3%	-5%	i	i
CCOc1cc(C2NN=C(c3ccccc3)S2)ccc1OCc1ccccc1Cl (centres undefined)	10µM*	-10%	3%	i	i
O=[N+]([O-])c1ccc(/C=N/N=C/c2ccc([N+](=O)[O-])o2)o1	?	-2%	9%	i	i
COc1ccc(C2=CC(=O)CC(c3ccccc3)C2)cc1 (centres undefined)	18µM*	-4%	10%	i	i
CCCC(=O)NC(=S)NNC(=O)c1ccc([N+](=O)[O-])cc1	15%	-5%	20µM*	i	i
CCn1nc(C(=O)Nc2ccc(S(=O)(=O)Nc3nccs3)cc2)c2ccccc2c1=O	-10%	2%	-6%	25µM*	i
Nc1cc(=O)[nH]c(=S)[nH]1	.	.	5%	.	.
O=C(NC1CCCC1)c1ccccc1OCc1ccccc1	20µM*	-4%	6%	i	i
O=S1(=O)CCN(C2CC2)CC1	9%	.	-6%	i	i
CCC1CCc2sc(C(=O)NNC(=O)c3ccncc3)cc2C1 (centres undefined)	17%	-4%	-4%	?	i
C(=C\c1c[nH]c2ccccc12)/c1ccc2ccccc2n1	.	.	12%	.	.
COc1ccc(C)cc1NC(=O)c1ccc2c(O)c(S(=O)(=O)c3ccccc3)c(=O)[nH]c2c1	18%	-4%	1%	i	i
COc1ccc2c(c1)OC[C@H]1[C@H]2N2C(=O)c3ccccc3NC(=O)[C@@]2(C)[C@H]1c1ccccc1	28µM*	-2%	8%	i	i
CCOc1ccccc1C(=O)NCc1ccc2c(c1)CCN2C(C)=O	?	.	.	i	i
COc1ccc(OC)c(CCNC(=O)c2nn(C)c3c2CSc2ccccc2-3)c1	22µM*	.	.	i	i
Cc1cccc(Nc2nc(N3CCOCC3)nc(N3CCOCC3)n2)c1	?	0%	1%	i	i
Cc1cccc(-c2nn3c(=O)cc(CN4CCN(C(=O)/C=C/c5ccccc5)CC4)nc3s2)c1	12%	.	.	i	i
Cc1cccc(NS(=O)(=O)c2cc(C(=O)N3CCc4ccccc4C3)ccc2Cl)c1C	-14%	-7%	10µM*	?	i
CS(=O)(=O)c1ccc(C(=O)OCc2nnc(-c3ccc(Cl)cc3)o2)cc1[N+](=O)[O-]	18µM*	-1%	-24%	?	i
CNc1nc(-c2ccccc2)nc(-c2ccccc2)c1C#N	-7%	-1%	11%	i	i
CCOC(=O)C1CCC(CN(Cc2ccc(OC)cc2)S(=O)(=O)c2ccc(F)c(C(=O)Nc3cc(Cl)ccc3OC)c2)CC1 (centres undefined)	-8%	.	.	i	i
